Results from PubChem BioAssay (Tox21).
Unmarked numbers belong to inactive results. Activity calls are given as the source filed them. Calls come from the whole dose curve; as a rule, active = well fitted curve in the direction sought with a large enough effect in the repeat runs; inconclusive = weak or mixed curves; inactive = flat fitted curve, though single readings scatter.
% is set by controls: 0 for no effect and ±100 for the full control effect.

Assay: qHTS assay to test for compound auto fluorescence at 590 nm (red) in HepG2 cell free culture (AID 720684)
Conditions: cell-free medium autofluorescence, red 540/590 nm; series mostly up to 91.3 µM
From the text: U.S. Tox21 Program National Center for Advancing Translational Sciences [NCATS] NIH Chemical Genomics Center [NCGC] U.S. Environmental Protection Agency [EPA] National Institutes of Environmental Health Sciences [NIEHS] National Toxicology Program [NTP] U.S. Food and Drug Administration [FDA] Tox21 Assay Overview: Compound auto fluorescence often interferes with screening of the compound library against various biological targets and signaling pathways. Some of these compounds may have fluorophoric properties. Such properties may interfere with the assay outputs resulting in false positives and/or negatives. To decrease such complications and ensure the compound activities are relevant in terms of biological response, the Tox21 10K compound library was screened for auto fluorescence. From the fluorophores used as reporter signals in our screening assays, the auto fluorescence equivalencies of compounds against three fluorophores have been evaluated: Triamterene, Fluorescein and Rose Bengal sodium for blue, green and red fluorescence, respectively. The fluorescence intensities were measured using Excitation/Emission wavelengths at 405/460nm, 485/535nm and 540/590nm for blue, green and red labels, respectively. This assay includes the red fluorescence data.
Tox21 Assay Protocol Summary: 5 uL of culture medium (MEM containing 10% FBS) per well was dispensed into black wall/clear bottom 1536-well plates using a Multidrop Combi Dispenser (ThermoFisher Scientific, Waltham, MA). After 23 nL compound or DMSO vehicle was transferred into assay plate by a pintool work station (Kalypsys, San Diego, CA), fluorescence intensities in the assay plates were measured by an Envision (PerkinElmer, Shelton, CT) plate reader using three labels for measuring blue, green and red fluorescence at […] 460, 535 and 590nm respectively.
With C#C[C@]1(O)C=C[C@H]2[C@@H]3CCC4=CC(=O)CC[C@@H]4[C@H]3CC[C@@]21CC the outcome was “inactive”. With CNC(=O)Oc1ccc(N(C)C)c(C)c1 the outcome was “inactive”. With O=C(Cc1ccccc1)OCc1ccccc1 the outcome was “inactive”. With ClC(Cl)C(Cl)Cl the outcome was “inactive”. With O=[N+]([O-])c1ccc2c3c(cccc13)CC2 the outcome was “inactive”. With OC(c1ccc(F)cc1)(c1cncnc1)c1ccccc1Cl (stereo not given) the outcome was “inactive”. For CC(=O)[C@H]1CC[C@H]2[C@@H]3CC[C@H]4C[C@H](O)CC[C@]4(C)[C@H]3C(=O)C[C@]12C, the outcome was “inactive”. For COC(=O)c1ccccc1S(=O)(=O)NC(=O)N(C)c1nc(C)nc(OC)n1, the outcome was “inactive”. With CSc1ccc(C(=O)C(C)(C)N2CCOCC2)cc1 the outcome was “inactive”. In the case of CC(=O)CC(c1ccc(Cl)cc1)c1c(O)c2ccccc2oc1=O (stereo not given), the outcome is reported as “inactive”. In the case of CNC(=O)O/N=C(\C)SC, the outcome is reported as “inactive”. Work on O=C(CCCN1CCC(n2c(=O)[nH]c3ccccc32)CC1)c1ccc(F)cc1 yielded a fluorescence, % of Rose Bengal of 0.463% [at 18.6 µM]. In the case of CCC(Cl)[N+](=O)[O-] (stereo not given), the outcome is reported as “inactive”. With c1cc[c]([Hg][c]2ccccc2)cc1 the outcome was “inactive”. For CN1CCC(O)(c2ccc(F)cc2)C(C(=O)c2ccc(F)cc2)C1 (stereo not given), the outcome was “inactive”. With CC(=O)Nc1cc([As](=O)(O)O)ccc1O the outcome was “inactive”. For CCOP(=S)(OCC)SCSc1ccc(Cl)cc1, the outcome was “inactive”. In the case of CNC(=O)Oc1cccc(C(C)C)c1, the outcome is reported as “inactive”. For CCCCOC(=O)c1ccccc1C(=O)O, the outcome was “inactive”. For CCCCOP(=O)(O)OCCCC, the outcome was “inactive”. With CC(C)(C)OC(=O)c1ncn2c1[C@@H]1CCCN1C(=O)c1c(Br)cccc1-2 the outcome was “inactive”. In the case of O=C1CN=C(c2ccccc2)c2cc([N+](=O)[O-])ccc2N1, the outcome is reported as “inactive”. In the case of COc1cc(OC)nc(NC(=O)NS(=O)(=O)c2ncccc2OCC(F)(F)F)n1, the outcome is reported as “inactive”. In the case of CNC(=O)Oc1ccccc1C1OCCO1, the outcome is reported as “inactive”. With Cc1ccccc1CO[C@@H]1C[C@@]2(C(C)C)CC[C@]1(C)O2 the outcome was “inactive”. For COc1cc(C[C@@H](C)N)c(OC)cc1C, the outcome was “inactive”. For COc1cc(OC)nc(Sc2cccc(Cl)c2C(=O)O)n1, the outcome was “inactive”. In the case of N#Cc1c(Cl)cccc1Cl, the outcome is reported as “inactive”. For CSc1nc(N=[N+]=[N-])nc(NC(C)C)n1, the outcome was “inactive”. In the case of COc1cc(OC)nc(NC(=O)NS(=O)(=O)c2ncccc2C(=O)N(C)C)n1, the outcome is reported as “inactive”. For CCN(CC)CCOC(=O)C(C)(c1ccccc1)c1ccccc1, the outcome was “inactive”. With COc1cccc(C(=O)NN(C(=O)c2cc(C)cc(C)c2)C(C)(C)C)c1C the outcome was “inactive”. For CCOc1nc(C(Cl)(Cl)Cl)ns1, the outcome was “inactive”. In the case of Cc1nnc2n1-c1sc(CCC(=O)N3CCOCC3)cc1C(c1ccccc1Cl)=NC2, the outcome is reported as “inactive”. In the case of Nc1ccccc1Cl, the outcome is reported as “inactive”. With Clc1cccc(N2CCNCC2)c1 the outcome was “inactive”. With CCc1cc2c(s1)-n1c(C)nnc1CN=C2c1ccccc1Cl the outcome was “inactive”. With c1coc(-c2nc3ccccc3[nH]2)c1 the outcome was “inactive”. In the case of CC(C)(C)NCC(O)c1cc(Cl)c(N)c(Cl)c1 (stereo not given), the outcome is reported as “inactive”. With COP(=S)(OC)Oc1c(Cl)cc(C)cc1Cl the outcome was “inactive”.
